Article PMC6919601, “Identification of Plasmodium dipeptidyl aminopeptidase allosteric inhibitors by high throughput screening” (PLoS ONE, 2019)
Screen size: about 110,000 compounds; about 230 (0.21%) showed an effect of 50% or more. The entries come from a sample that favours strong results as a whole.

Target: DPAP1 (Plasmodium falciparum, UniProt Q8IIJ9)
Experiment: primary screen, percent inhibition; read by cleavage of a fluorogenic dipeptide substrate; higher = more effect of the substance
Design: species or system P. falciparum D10 trophozoite lysates; single well
Method: HTS was performed in black 384-well plates. The first and last two columns of each plate contained our negative (DMSO) and positive (10 μM JCP410) controls, and the 20 central columns the test compounds at 10 μM. Compounds were first diluted 50-fold into assay buffer (50 mM sodium acetate, 5 mM MgCl2, 10 mM β-mercaptoethanol, and 0.1% CHAPS, pH 5.5) from a 10 mM DMSO stock plates. One microliter of this 200 μM intermediate stock plate was dispensed into the assay plate. […] After 30 min, the reaction was quenched with 20 μL of 0.5 M acetic acid, and the fluorescent intensity measured at 523 nm (λex = 492 nm) using an Analyst HT multimode plate reader (Molecular Devices).
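Also: 30 min substrate incubation versus DMSO and 10 µM JCP410 controls.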

DPAP1, sequence (Q8IIJ9 whole entry, looked up): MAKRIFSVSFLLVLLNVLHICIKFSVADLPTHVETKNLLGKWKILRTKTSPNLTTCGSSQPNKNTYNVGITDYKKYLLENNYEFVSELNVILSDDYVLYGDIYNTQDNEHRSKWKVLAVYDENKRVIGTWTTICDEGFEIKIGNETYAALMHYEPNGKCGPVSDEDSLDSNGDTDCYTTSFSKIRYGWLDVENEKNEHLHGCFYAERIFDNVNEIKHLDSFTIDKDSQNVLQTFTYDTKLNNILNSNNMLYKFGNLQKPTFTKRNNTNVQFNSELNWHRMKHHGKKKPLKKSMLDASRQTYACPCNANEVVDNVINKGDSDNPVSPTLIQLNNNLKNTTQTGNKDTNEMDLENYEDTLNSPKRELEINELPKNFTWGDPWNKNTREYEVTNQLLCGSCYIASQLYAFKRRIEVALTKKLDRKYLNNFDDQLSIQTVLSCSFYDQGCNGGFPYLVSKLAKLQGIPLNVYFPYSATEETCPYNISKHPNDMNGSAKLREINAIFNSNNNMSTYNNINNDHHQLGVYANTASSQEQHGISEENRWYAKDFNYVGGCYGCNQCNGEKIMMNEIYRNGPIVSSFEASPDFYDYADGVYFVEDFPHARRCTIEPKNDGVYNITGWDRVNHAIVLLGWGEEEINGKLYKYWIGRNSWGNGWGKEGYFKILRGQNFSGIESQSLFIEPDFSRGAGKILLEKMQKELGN

SMILES | % Inhibition @ 10 uM [%]
CCCCOc1ccc(C2=NC(=O)/C(=C/c3cccc(OC)c3OC)O2)cc1 | 2.1
c1ccc(CN2CCn3c4c(c5ccccc53)CCCC42)cc1 (stereo not shown) | -1.25
CC(C(=O)O)c1cc(C(=O)c2ccccc2)sc1-c1ccccc1 (stereo not shown) | 6.08
CC(C)c1ccc(S(=O)(=O)Nc2ccc3oc(=O)sc3c2)cc1 | 1.13
Cc1oc(-c2ccc3c(c2)OCCO3)cc1C(=O)NCC(=O)O | -1.69
O=C(NCC(=O)N1CCOCC1)c1ccccc1 | 15.6
CNS(=O)(=O)c1cn(CC(=O)NCc2ccccn2)cc1S(=O)(=O)NC | -7.87
Cc1cc(C)c(S(=O)(=O)N2CCCc3ccccc32)c(C)c1 | 1.83
CC(=O)ON1C(=O)C2C3c4ccccc4C(c4ccccc43)C2C1=O (stereo not shown) | 38.9
CCCC1CCC(C2=N/C(=C\c3cc(OC)c(OC)cc3OC)C(=O)O2)CC1 (stereo not shown) | -3.33
CCCOc1ccc(C2C3=C(O)CC(C)(C)CC3=NC(C)=C2C(=O)Nc2ccccc2OC)cc1 (stereo not shown) | -0.864
Cc1cccc(Oc2nc3c(C)cccn3c(=O)c2/C=C(\C#N)C(=O)NCC2CCCO2)c1 (stereo not shown) | -9.06
COc1ccccc1CNC(=O)Nc1cn(CC(C)C)c(=O)c2ccccc12 | -4.21
CCCCc1nc(N)c(C#N)c(-c2ccccc2)c1CCC | 97.8
COc1ccc(CNC(=O)Cn2ncn3cccc3c2=O)cc1 | -5.15
CCOc1ccc(-c2cc(NC(=O)Cn3ncc4c(=O)oc5ccc(C)cc5c43)on2)cc1 | -5.25
CC(C)CCNc1c(-c2cccc(Cl)c2)[nH]c2c(C#N)cnn12 | -4.71
O=c1c2c3c(sc2[nH]c(=S)n1Cc1ccccc1)CCC3 | 21
O=C1N=C(N2CCN(C3=NC(=O)/C(=C\c4cccc(O)c4)S3)CC2)S/C1=C\c1cccc(O)c1 | 6
CCS(=O)(=O)c1nc(S(=O)(=O)c2ccc(C)cc2)c(NCCc2ccccc2)s1 | -5.89
COc1ccc(C(=O)NCc2nnc(SCC(=O)Nc3nnc(C)s3)o2)cc1 | 84
Cc1nc(S)c(C#N)c(C)c1C(=O)Nc1ccccc1 | 2.01
N#CC1=C(N)SC(N)=C(C#N)C1c1ccccc1 | 70.9
CCC1CCc2nc(S)c(C#N)c(C(F)(F)F)c2C1 (stereo not shown) | 88.2
Cc1cc(/C=C2/SC(=O)N(C(C)C)C2=O)c(C)n1-c1ccncc1 | -0.68

SMILES | % Inhibition @ 10 uM [%]
CN(CC(=O)NCc1cccs1)S(=O)(=O)c1ccc2[nH]c(-c3ccccc3)nc2c1 | 3.88
Cc1ccc(-c2nc3cnn(-c4ccccc4)c(O)c-3n2)cc1 | 2
CCCCN(C)C(=O)C1c2ccccc2C(=O)N(CCOC)C1c1c[nH]c2ccccc12 (stereo not shown) | 5.62
CCn1c2ccc(OC)cc2c2nc3ccccc3nc21 | -3.13
CC1=CC2=NC(=O)/C(=C\c3cccn3CCCOc3ccc(C)cc3)C(=N)N2O1 | -1.43
CC(C)Cc1c(C#N)c(N)nc(S)c1C#N | 78.5
Cc1cccc(C(=O)Nc2ccc(S(=O)(=O)N3CCCCC3)cc2)c1 | -1.28
CC(=O)c1c(C)nc(S)c(C#N)c1-c1ccc(Cl)cc1 | 33.7
COc1cc(C2CC(=O)N3CN(Cc4ccccc4)CSC3=C2C#N)cc(Br)c1O (stereo not shown) | 57
O=C1c2cccc3cccc(c23)C(=O)N1CCN1CCN(S(=O)(=O)c2ccc(Cl)cc2)CC1 | 5.97
O=C(CSC1CC(=O)N(c2cccc(Cl)c2)C1=O)Nc1ccc(F)cc1 (stereo not shown) | 2.13
C1CCN(CCCNC2C3CC4CC(C3)CC2C4)C1 (stereo not shown) | -0.192
O=C(Nc1cccnc1)c1cc2n(n1)C(C(F)(F)F)CC(c1ccc(Br)cc1)N2 (stereo not shown) | 2.99
COc1cccc(C2CC(=O)N3CN(CCc4sccc4C)CSC3=C2C#N)c1 (stereo not shown) | 56.9
CCCN(CCC)CCNC(=O)c1cn(C)c(=O)c2cc(OC)c(OC)cc12 | -2.49
CC1CC(C)CN(CCCNC(=O)Cn2ncn3nc(-c4cccs4)cc3c2=O)C1 (stereo not shown) | 2.27
COCCNC(=O)c1noc2c1COc1ccc(C)cc1-2 | -3.77
CSC1=C(C#N)C(C)C2=C(O)CC(C)(C)CC2=N1 (stereo not shown) | 2.76
O=C(c1ccccn1)c1conc1C(=O)c1ccc(Br)cc1 | 3.72
c1ccc2c(c1)ncn2Cc1nnc2sc(-c3ccc4c(c3)OCCO4)nn12 | 45
CC1=C(C#N)C(c2ccccc2)C2=C(O)CC(C)(C)CC2=N1 (stereo not shown) | 2.41
Sc1nc(-c2ccc3c(c2)OCO3)cn1-c1cccc(Cl)c1 | 19.5
COc1ccc(Cl)cc1N(CC(=O)Nc1ccc(C(C)C)cc1)S(C)(=O)=O | 0.324
Cc1nc(NC(=O)c2cc(Cl)ccc2Cl)ccc1Br | 0.755
CCOC(=O)c1c(NC(=O)C23CC4CC(CC(C4)C2)C3)sc2c1CCCC2 | -1.36

SMILES | % Inhibition @ 10 uM [%]
Cc1ccc(C2=CC(c3cccs3)n3ncnc3N2)cc1C (stereo not shown) | 1.86
CC(C)n1c(-c2ccc(C(=O)N3CCN(C)CC3)cc2)nc2ccccc21 | 83.9
Cc1ccc(-c2noc(CCC(=O)NCc3ccc(F)cc3Cl)n2)cc1 | -0.999
CC(C)Cc1c(C#N)c(N)nc(SCC(=O)c2ccc(-c3ccccc3)cc2)c1C#N | 16.2
CCOc1cc(-c2cc(-c3ccc(N)cc3)nc(N)c2C#N)ccc1O | 3.26
Cc1ccc(C(=O)NCc2nnc(SCC(=O)Nc3nccs3)n2-c2ccccc2)cc1C | -4.97
CNC(=O)/C(C#N)=C/c1c(Oc2cc(C)ccc2C(C)C)nc2ccccn2c1=O | 17
Cc1ccc(OC(C)C(=O)N(Cc2ccccc2)C2CCS(=O)(=O)C2)cc1C (stereo not shown) | 0.561
CCOc1cc(-c2c(C)c(C)nc(N)c2C#N)ccc1O | -1.79
CCn1c(C(=O)N2CCC(C(=O)NCCN(CC(C)C)CC(C)C)CC2)cc2sccc21 | -5.19
O=C1c2ccccc2C(=O)N1c1c(F)c(F)c(C(F)(F)F)c(F)c1F | 1.8
Cc1nc(C(=O)N[C@@H](CC(C)C)C(=O)NCC#N)nn1-c1ccc(Cl)cc1Cl | 5.76
CC(C)(C)c1ccc(C(=O)NCc2cccc3ccccc23)cc1 | -3.48
COc1ccc(C2CC(=O)N3CN(Cc4ccccc4)CSC3=C2C#N)cc1OC (stereo not shown) | 6.73
CCC1CCc2c(sc(N)c2C#N)C1 (stereo not shown) | 11.8
COCCNc1nc2c(S(=O)(=O)c3ccccc3)nnn2c2ccsc12 | -0.256
COc1ccc(CN2CCN(Cc3cccc(C)c3)CC2)c(OC)c1OC | 53.3
COc1cccc(C(=O)Nc2ccc(C(C)C)cc2)c1 | -1.25
CCc1nc(S)c(C#N)c(C(F)(F)F)c1C | 74.2
COc1ccccc1/C=C/c1nn2c(C3COc4ccccc4O3)nnc2s1 (stereo not shown) | 50.2
CC(NC(=O)c1cccs1)c1cc2c(cc1Cl)OCCCO2 (stereo not shown) | -1.28
COc1cccc2c(O)c(C(=O)O)cnc12 | 0.51
O=c1ncn(-c2ccccc2F)c2ncccc12 | -10.2
C=C(C)Cn1c(=S)[nH]c2sc3c(c2c1=O)CCCC3 | 57.3
Cc1cc(/C=C2/C(=N)N3C(=NC2=O)SN=C3S(=O)(=O)C(C)C)c(C)n1Cc1ccccc1 | -7.21

SMILES | % Inhibition @ 10 uM [%]
CCOC(=O)N1CCN(c2ccc(/C=C(\C#N)c3nc4ccccc4s3)o2)CC1 | 4.67
Cc1cccc(C)c1-n1c(C)cc(/C=C2\NC(=O)NC2=O)c1C | 4.83
COc1ccc2cc3cc(C(=O)N4CCN(Cc5ccccc5)CC4)sc3nc2c1 | 4.61
Cc1ccc(C(C)C)c(OCC(O)CN2CC(C)OC(C)C2)c1 (stereo not shown) | -1.15
COc1ccccc1-n1cc(-c2ccccc2)nc1S | 58.6
c1cc(CNC2CCCCC2)ccn1 | 1.84
CC1=C(C#N)C(c2cccnc2)C2=C(O)CC(C)(C)CC2=N1 (stereo not shown) | -4.03
CCC1(C)Cc2c(sc3nc(S)nc(N)c23)CO1 (stereo not shown) | 62.9
CCCN1CCN(C(=O)Cn2cccc2C(=O)c2ccccc2)CC1 | 1.15
CCn1c(C(=O)NCc2ccccn2)cc2oc3ccccc3c21 | -3.96
N#CC1=C(N)Oc2[nH]nc(-c3ccncc3)c2C1c1ccncc1 (stereo not shown) | 3.92
C=CCOCC(O)CSc1nc(C)cc(C)n1 (stereo not shown) | 3.48
CCN(Cc1ccccc1)C(=O)c1cc2cc3cc(OC)ccc3nc2s1 | 50.3
CC1CCN(S(=O)(=O)c2ccc(NC(=O)c3ccc(-c4ccccc4)cc3)cc2)CC1 | 2.13
c1ccc(Cc2c[nH]c3ccccc23)cc1 | 0.736
COc1cc(-c2cc(NC(=O)c3noc4c3COc3ccccc3-4)on2)cc(OC)c1OC | 4.86
CC(C)CCN1CSC2=C(C#N)C(c3ccc(Cl)cc3)CC(=O)N2C1 (stereo not shown) | 54.6
Cc1c(CC(C)C)nc(N)c(C#N)c1-c1ccccc1 | 99.3
CC1(C)Cc2c(c(S)sc(=N)c2C#N)CO1 | 8.27
COc1ccc(C(=O)CC(=O)c2ccc(OC)c(OC)c2)c(O)c1 | 4.74
COc1ccc(N2CCN(C(=O)CN(C)S(=O)(=O)c3ccc(C)cc3)CC2)cc1 | -5.35
CCCCNC(=O)c1cn(C)c(=O)c2cc(OC)c(OC)cc12 | -5.67
